TDP1 cell noCPT – qHTS for Inhibitors of human tyrosyl-DNA phosphodiesterase 1 (TDP1): qHTS in cells in absence of CPT. hit rate 15% among 420,000. AID 686978, 2013. DT40 Tdp1-/- hTDP1 cells, no CPT, ATP luminescence, 48 h. Potency, µM (titrated, usually from 46.2 µM), usual class: inhibitors; further: nearly all actives have a fitted effect of over 55% in size
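Readout: luminescence from CellTiter-Glo after 30 min in the dark at RT. Cells: DT40 Tdp1-/- with stable hTDP1, 400/well. Exposure: compounds alone, ≥48 hr, 37 °C.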
TDP1 inh – blocks human tyrosyl-DNA phosphodiesterase 1. recombinant TDP1, AlphaScreen DNA substrate cleavage. Potency, µM (series often up to 130 µM), most hits filed as inhibitors. hit rate 0.28% among 350,000; further: nearly all actives have a fitted effect of over 40% in size
Target sequence (Q9NUW8 whole entry, looked up): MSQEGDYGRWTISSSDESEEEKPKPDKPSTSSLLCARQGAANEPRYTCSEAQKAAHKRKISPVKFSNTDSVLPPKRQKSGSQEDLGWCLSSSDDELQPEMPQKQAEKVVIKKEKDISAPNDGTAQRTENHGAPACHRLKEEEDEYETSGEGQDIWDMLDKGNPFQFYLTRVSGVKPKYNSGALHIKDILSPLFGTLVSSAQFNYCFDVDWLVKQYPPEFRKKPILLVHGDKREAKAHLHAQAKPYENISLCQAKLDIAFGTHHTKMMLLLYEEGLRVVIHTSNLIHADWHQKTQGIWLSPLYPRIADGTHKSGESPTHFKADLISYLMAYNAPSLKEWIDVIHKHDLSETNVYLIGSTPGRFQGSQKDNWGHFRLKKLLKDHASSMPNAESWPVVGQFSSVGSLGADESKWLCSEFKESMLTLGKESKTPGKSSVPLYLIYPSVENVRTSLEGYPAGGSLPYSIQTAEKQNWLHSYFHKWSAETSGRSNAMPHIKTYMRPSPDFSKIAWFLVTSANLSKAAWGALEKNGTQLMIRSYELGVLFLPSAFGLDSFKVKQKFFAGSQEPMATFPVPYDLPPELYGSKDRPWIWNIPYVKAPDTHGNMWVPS
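Tdp1 1 nM final; 15 min RT w/ cpd; substrate 15 nM, 5 min; beads 10 ug/ml, 10 min; AlphaScreen read. Neg ctrl: no enzyme.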
HepG2 viability – kills HepG2 cells in TGF-b inhibitor counter-screen | Potency, µM (series often up to 46.1 µM), actives largely listed as cytotoxic | hit rate 0.76% among 410,000 | AID 588856 | HepG2 CAGA-GFP viability, ATP luminescence, 18 h
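HepG2 CAGA-GFP cells (1000/well, DMEM with 1% FBS) received compound, then TGF-beta at 500 pg/mL final, and were incubated 18 hours at 37 degrees C. Viability was read by CellTiter-Glo luminescence. Media-only wells were set as complete cell-killing and DMSO as no toxicity.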
IL1B secr inh – inhibitors of inflammasome signaling (IL-1 beta secretion); THP-1 LPS/ATP IL-1B secretion, AlphaLISA, 16 h; hits give low values; activity change, % at 57.5 µM; hit rate 4.7% among 360,000; AID 743279; in the data active means activity change below about -50%; inconclusive means mostly about -30% to -49%
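THP-1 cells pretreated 1 hr with compounds (up to 57.5 uM final), then stimulated with LPS (250 ng/mL final) plus ATP (1.25 mM final); secreted IL-1B measured by AlphaLISA after 16 hr, decreased signal indicating inhibition.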
TGFb inhibitor – blocks TGF-b signaling | HepG2 CAGA-GFP TGF-b/SMAD3 reporter, GFP fluorescence, 18 h; TGF-beta stimulated, 500 pg/mL final | hit rate 1.2% among 410,000 | AID 588855 | Potency, µM (top dose mostly 46.1 µM), hits mostly inhibitors; further: nearly all actives have a fitted effect of over 65% in size
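Read-out: total well GFP (ex488/em500-530) summed from mean per-cell fluorescence. Cells: HEPG2 CAGA-GFP, 1% FBS DMEM, 18 h at 37 degrees C with 500 pg/mL final TGF-beta. Unstimulated wells served as the full-inhibition control; stimulated DMSO wells = 0%.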
DT40 TDP1 CPT – growth inhibition of DT40 Tdp1-/-;hTDP1 cells with camptothecin (screen for TDP1 inhibitors). Potency, µM (titrated, usually from 46.2 µM), actives largely listed as inhibitors. hit rate 12% among 420,000. chicken DT40 Tdp1-/-;hTDP1 cells + 20 nM CPT, ATP luminescence, 48 h; further: nearly all actives have a fitted effect of over 55% in size
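Chicken DT40 Tdp1-/- cells stably complemented with human TDP1 were seeded at 400 cells/well in medium containing 20 nM camptothecin, exposed to pin-transferred compounds, and grown at 37 °C for at least 48 hr. Viability was read as ATP luminescence.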
Each line names hits and unclear results; the compound was inactive in the other large screens. This is a sample that favours compounds with a hit; in the whole collection about 18% have one here. Unless noted, the call rests on the fitted dose curve; in most records, active means well fitted curve in the direction sought with a large enough effect; inconclusive means small, poorly fitted or top-dose-only effect, or another doubt; inactive means no such curve, though single readings can be large; an effect the other way counts as inactive or inconclusive.

Cc1cc(N2CCCCC2)n2ncc(-c3ccccc3)c2n1	TDP1 cell noCPT 29.1µM, DT40 TDP1 CPT inconclusive (no result: TDP1 inh)
CC1=C(C(=O)Nc2ccccc2)C(c2cccs2)n2nc(SCc3ccccc3F)nc2N1 (configuration not stated)	none (no result: IL1B secr inh)
O=C(NCCO)c1ccc2nc(-c3ccco3)c(-c3ccco3)nc2c1	TDP1 cell noCPT 21µM, DT40 TDP1 CPT inconclusive (no result: TDP1 inh)
CCOc1ccccc1C(=O)NCCNC(=O)c1ccccc1OCC	none (no result: TDP1 inh)
COc1ccc(N2C(=O)C(CC(=O)Nc3ccccc3)N(CCc3ccc(OC)c(OC)c3)C2=O)cc1 (configuration not stated)	none
COc1ccccc1CN(Cc1c(Cl)cccc1Cl)S(=O)(=O)c1ccc(Br)cc1	TDP1 cell noCPT 21µM, DT40 TDP1 CPT 16µM (no result: IL1B secr inh)
CCN(Cc1ccncc1)Cc1ccc(Br)cc1	TDP1 cell noCPT inconclusive (no result: TDP1 inh)
COc1ccc(C2=NOC(Cn3nc(-c4ccccc4)cc3C(=O)NCc3ccco3)C2)cc1 (configuration not stated)	TGFb inhibitor inconclusive, DT40 TDP1 CPT inconclusive
COc1ccc(-c2cc(NC=O)c3ncc(-c4ccc(C(C)=O)cc4)n3c2)cc1OC	TDP1 cell noCPT 18µM, IL1B secr inh -70, DT40 TDP1 CPT 16µM (no result: TDP1 inh)
COc1ccc2[nH]c(C(=O)N/N=C/c3ccc(O)cc3O)cc2c1	TDP1 cell noCPT 3.66µM, DT40 TDP1 CPT 4.61µM (no result: TDP1 inh)
O=C(/C=C\c1ccccc1)NCC(=O)N/N=C/c1ccc(O)cc1O	TDP1 cell noCPT 8.2µM, DT40 TDP1 CPT 21µM
O=C(CCN1CCOCC1)NNC(=O)c1ccc(Cl)c([N+](=O)[O-])c1	IL1B secr inh inconclusive
CCOC(=O)c1ccccc1NC(=O)CSc1nc2ccccc2c(=O)n1CCCN1CCOCC1	TDP1 cell noCPT inconclusive, DT40 TDP1 CPT inconclusive
Cc1oc2ccc(OCc3ccc(Br)cc3)cc2c1C(=O)O	none (no result: TDP1 inh)
O=C(CCNC(=O)C1CCN(S(=O)(=O)c2ccc(F)cc2)CC1)NCCc1ccc(Cl)cc1	TDP1 cell noCPT inconclusive, TGFb inhibitor inconclusive, DT40 TDP1 CPT inconclusive
CC(C)C1C(=O)N(Cc2cn(CCC3OCCO3)nn2)CCS(=O)(=O)N1Cc1ccc(-c2ccc(Cl)cc2)cc1 (configuration not stated)	TDP1 cell noCPT 4.1µM, IL1B secr inh inconclusive, TGFb inhibitor inconclusive, DT40 TDP1 CPT 3.3µM (no result: TDP1 inh)
COc1ccc(-c2noc(Cn3c(=O)c4ccccc4n(CC(=O)Nc4cccc(C(F)(F)F)c4)c3=O)n2)cc1	TDP1 cell noCPT 16µM, TGFb inhibitor inconclusive, DT40 TDP1 CPT inconclusive (no result: IL1B secr inh)
COc1cccc(C(=O)COc2ccc(NC(=O)c3ccccc3)cc2)c1	TDP1 cell noCPT inconclusive, DT40 TDP1 CPT inconclusive
CCC(C)n1ncn(-c2ccc(N3CCN(c4ccc(OCC5COC(Cn6cncn6)(c6ccc(Cl)cc6Cl)O5)cc4)CC3)cc2)c1=O (configuration not stated)	TDP1 cell noCPT 2.31µM, DT40 TDP1 CPT 2.59µM
CCOc1ccc(-c2cc3nc(C4CCN(C(=O)OC(C)(C)C)CC4)c(C(=O)Nc4ccc(C)c(F)c4)cn3n2)cc1	TDP1 cell noCPT 7.3µM, TGFb inhibitor inconclusive, DT40 TDP1 CPT 9.2µM (no result: IL1B secr inh)
CC(C)N(C(=O)CSc1nc2ccc(Cl)cc2[nH]1)c1ccccc1	TDP1 cell noCPT 23µM, DT40 TDP1 CPT inconclusive (no result: IL1B secr inh, TGFb inhibitor)
Cc1nc(CCNC(=O)c2cccs2)cs1	TGFb inhibitor inconclusive
O=c1[nH]c(N/N=C\c2ccc3c(c2)OCO3)nc2ccccc12	TDP1 cell noCPT 23µM, DT40 TDP1 CPT inconclusive
CC1=C(C(=O)OCc2ccc3nsnc3c2)N2C(=O)[C@@H](NC(=O)OCc3ccc4nsnc4c3)[C@H]2SC1	TDP1 cell noCPT inconclusive, TGFb inhibitor inconclusive, DT40 TDP1 CPT inconclusive (no result: TDP1 inh, IL1B secr inh)

Screens deposited in PubChem BioAssay by National Center for Advancing Translational Sciences (NCATS).
